We go through eight molecules from ChEMBL document CHEMBL3988442, “University of Dundee, Small-Polar-MMV Screening Library” (2021).

Common to all, as to design: scale not given: direction of the effect not stated beside the values
The target in experiment [1] is Protein translocase subunit SecA (Escherichia coli (strain K12)) (UniProt P10408). In words: Assay to Identify E. coli SecA ATPase Inhibitors. Format: functional. The following applies: 30 µM.
The target of experiment [2] is T1, Ubiquitin-activating enzyme e1, putative (Leishmania donovani (strain BPK282A1)) (UniProt E9BSI1).
T1 sequence (whole entry): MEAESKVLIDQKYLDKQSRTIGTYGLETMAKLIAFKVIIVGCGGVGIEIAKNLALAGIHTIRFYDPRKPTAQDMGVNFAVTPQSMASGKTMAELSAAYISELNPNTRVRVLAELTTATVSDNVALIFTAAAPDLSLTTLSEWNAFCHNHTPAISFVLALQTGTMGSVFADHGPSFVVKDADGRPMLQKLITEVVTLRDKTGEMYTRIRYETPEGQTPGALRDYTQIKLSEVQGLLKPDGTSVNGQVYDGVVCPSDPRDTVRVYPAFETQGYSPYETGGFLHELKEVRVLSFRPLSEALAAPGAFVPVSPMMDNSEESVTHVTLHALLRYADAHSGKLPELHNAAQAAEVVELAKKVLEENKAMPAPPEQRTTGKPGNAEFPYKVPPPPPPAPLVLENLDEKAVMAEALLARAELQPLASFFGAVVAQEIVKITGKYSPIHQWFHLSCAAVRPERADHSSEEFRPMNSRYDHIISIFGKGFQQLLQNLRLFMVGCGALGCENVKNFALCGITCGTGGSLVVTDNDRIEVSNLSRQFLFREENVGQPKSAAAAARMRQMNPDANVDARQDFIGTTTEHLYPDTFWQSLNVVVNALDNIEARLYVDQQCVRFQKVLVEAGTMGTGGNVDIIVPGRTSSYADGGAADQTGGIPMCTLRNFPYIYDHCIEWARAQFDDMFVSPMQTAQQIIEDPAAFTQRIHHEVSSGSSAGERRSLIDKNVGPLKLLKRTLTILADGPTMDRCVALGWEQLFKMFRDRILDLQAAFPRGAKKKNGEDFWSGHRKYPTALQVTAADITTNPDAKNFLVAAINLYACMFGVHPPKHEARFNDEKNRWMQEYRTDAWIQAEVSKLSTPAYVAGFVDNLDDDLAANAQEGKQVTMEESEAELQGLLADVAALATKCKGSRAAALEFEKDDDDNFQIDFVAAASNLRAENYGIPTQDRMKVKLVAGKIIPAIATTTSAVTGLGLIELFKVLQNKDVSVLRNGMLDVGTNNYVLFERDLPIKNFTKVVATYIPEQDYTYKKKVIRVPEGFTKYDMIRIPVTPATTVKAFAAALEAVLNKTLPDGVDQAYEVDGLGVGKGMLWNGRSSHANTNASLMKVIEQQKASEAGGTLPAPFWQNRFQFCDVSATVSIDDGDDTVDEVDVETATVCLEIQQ
In words: Leishmania donovani Ubiquitin Activating Enzyme (LdE1). Format: functional. The following applies: 30 µM.

The target of experiment [3] is AMP-activated protein kinase, AMPK (Homo sapiens) (UniProt P54646+O43741+P54619+Q9UGJ0+Q9Y478+Q13131+Q9UGI9). As to the kind of experiment: AMP-dependent Kinase enzyme assay. An in vitro enzyme assay that detects ADP turnover that is directly proportional to AMPK activity. This uses naive AMPK that is activated during the assay with MK-8722. The class given is functional. The following applies: 30 µM.

For experiment [4], the target named is Sialic acid-binding Ig-like lectin 9 (Homo sapiens) (UniProt Q9Y336). As to the kind of experiment: Hs-Siglec9 ALPHAscreen SOP 20170721. The following applies: 10 µM. In general terms: Bead proximity is the source of the signal in Alpha formats.
Chain of Sialic acid-binding Ig-like lectin 9 (Homo sapiens) (Q9Y336 whole entry): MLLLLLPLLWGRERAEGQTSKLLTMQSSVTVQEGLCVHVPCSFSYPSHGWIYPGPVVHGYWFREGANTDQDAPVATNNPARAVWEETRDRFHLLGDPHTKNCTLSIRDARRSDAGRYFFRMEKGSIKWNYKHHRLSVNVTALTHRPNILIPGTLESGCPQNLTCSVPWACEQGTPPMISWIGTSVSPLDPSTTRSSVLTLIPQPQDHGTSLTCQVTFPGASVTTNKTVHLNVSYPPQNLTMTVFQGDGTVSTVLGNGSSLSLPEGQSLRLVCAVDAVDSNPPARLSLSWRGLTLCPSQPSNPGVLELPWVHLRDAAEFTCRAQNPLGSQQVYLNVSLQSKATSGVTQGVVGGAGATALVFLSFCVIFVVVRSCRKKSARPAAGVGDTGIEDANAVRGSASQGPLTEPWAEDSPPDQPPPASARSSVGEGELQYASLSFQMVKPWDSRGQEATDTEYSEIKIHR
The subject of experiment [5] is Trypanosoma cruzi. In words: Trypanosoma cruzi phosphomannomutase and mannose-1-phosphate guanylyltransferase assay. The class given is functional. To be noted: 10 µM.
Experiment [6] deals with T2, Arginase-2, mitochondrial (Homo sapiens) (UniProt P78540).
T2 sequence (whole entry): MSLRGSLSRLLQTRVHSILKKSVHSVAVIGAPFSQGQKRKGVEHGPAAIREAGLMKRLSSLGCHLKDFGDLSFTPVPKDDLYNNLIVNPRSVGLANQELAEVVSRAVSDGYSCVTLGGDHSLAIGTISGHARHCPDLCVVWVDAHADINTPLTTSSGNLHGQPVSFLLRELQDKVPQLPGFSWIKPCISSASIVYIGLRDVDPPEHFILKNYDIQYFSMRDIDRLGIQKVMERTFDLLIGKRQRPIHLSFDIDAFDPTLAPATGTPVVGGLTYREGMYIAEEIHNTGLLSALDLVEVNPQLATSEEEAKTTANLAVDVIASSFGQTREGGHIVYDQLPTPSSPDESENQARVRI
In words: in vitro enzyme assay to detect the production of urea directly proportional to the activity of Arginase II. Also: in the data most compounds retested in dose-response had high values. The class given is functional. The following applies: 33.3 µM.

Experiment [7] addresses T3, Proteasome subunit beta (Trypanosoma cruzi) (UniProt O96673).
T3 sequence (whole entry): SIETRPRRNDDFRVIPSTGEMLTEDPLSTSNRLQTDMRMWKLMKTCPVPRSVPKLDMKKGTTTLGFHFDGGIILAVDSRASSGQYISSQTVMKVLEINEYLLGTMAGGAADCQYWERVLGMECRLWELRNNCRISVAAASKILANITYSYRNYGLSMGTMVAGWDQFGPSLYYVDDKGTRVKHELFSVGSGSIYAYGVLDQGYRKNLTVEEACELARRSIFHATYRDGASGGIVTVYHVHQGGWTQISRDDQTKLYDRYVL
As to the kind of experiment: Trypanosoma cruzi proteasome chymotrypsin-like activity (TcProtChymo) assay. Also: in the data most compounds retested in dose-response had high values. The class given is functional. To be noted: 9.37 µM.

Experiment [8] is filed under the species Homo sapiens. As to the kind of experiment: To identify inhibition of the IFN signalling (Jak-Stat) pathway via expression of an eGFP reporter gene under the control of an IFN-stimulated response element (ISRE) containing MxA promoter. The class given is functional. The following applies: 30 µM.
Experiment [9] has as its target T4, Tyrosyl-tRNA synthetase, putative (Trypanosoma cruzi (strain CL Brener)) (UniProt Q4DSP6).
T4 sequence (whole entry): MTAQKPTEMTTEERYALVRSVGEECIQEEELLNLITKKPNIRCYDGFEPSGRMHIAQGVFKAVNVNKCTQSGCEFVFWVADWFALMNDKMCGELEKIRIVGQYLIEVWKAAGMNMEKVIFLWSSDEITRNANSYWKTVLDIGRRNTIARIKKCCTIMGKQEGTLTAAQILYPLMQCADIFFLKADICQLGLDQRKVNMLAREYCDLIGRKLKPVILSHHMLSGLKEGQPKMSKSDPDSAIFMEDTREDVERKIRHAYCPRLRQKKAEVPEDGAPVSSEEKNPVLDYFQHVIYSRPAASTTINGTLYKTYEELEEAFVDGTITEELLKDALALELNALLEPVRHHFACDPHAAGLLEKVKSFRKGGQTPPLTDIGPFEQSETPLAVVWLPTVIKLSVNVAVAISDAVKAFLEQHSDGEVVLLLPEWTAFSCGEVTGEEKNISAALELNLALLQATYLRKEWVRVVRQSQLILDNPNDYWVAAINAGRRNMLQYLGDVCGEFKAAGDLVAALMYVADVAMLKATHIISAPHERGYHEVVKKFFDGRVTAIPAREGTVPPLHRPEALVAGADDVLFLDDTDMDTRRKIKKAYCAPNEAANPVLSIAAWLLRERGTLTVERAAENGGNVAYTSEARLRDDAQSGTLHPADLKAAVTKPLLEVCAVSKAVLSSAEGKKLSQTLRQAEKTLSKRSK
In words: Trypanosoma cruzi tyrosyl tRNA synthetase (TcYRS) _High Tyrosine SOP. Also: in the data most compounds retested in dose-response had high values. The class given is functional. To be noted: 30 µM.

For experiment [10], the target named is T4, Tyrosyl-tRNA synthetase, putative (Trypanosoma cruzi (strain CL Brener)). As to the kind of experiment: Trypanosoma cruzi tyrosyl tRNA synthetase (TcYRS) SOP. To be noted: 30 µM. Format: functional.
The target of experiment [11] is Chromo domain-containing protein 1 (Saccharomyces cerevisiae (strain ATCC 204508 / S288c) (Baker's yeast)) (UniProt P32657). As to the kind of experiment: ScCHD-1 Enzyme Inhibition Assay. Also: in the data most compounds retested in dose-response had high values. The class given is functional. To be noted: 30 µM.
Chain of Chromo domain-containing protein 1 (Saccharomyces cerevisiae (strain ATCC 204508 / S288c) (Baker's yeast)) (P32657 whole entry, the tested form may be a part): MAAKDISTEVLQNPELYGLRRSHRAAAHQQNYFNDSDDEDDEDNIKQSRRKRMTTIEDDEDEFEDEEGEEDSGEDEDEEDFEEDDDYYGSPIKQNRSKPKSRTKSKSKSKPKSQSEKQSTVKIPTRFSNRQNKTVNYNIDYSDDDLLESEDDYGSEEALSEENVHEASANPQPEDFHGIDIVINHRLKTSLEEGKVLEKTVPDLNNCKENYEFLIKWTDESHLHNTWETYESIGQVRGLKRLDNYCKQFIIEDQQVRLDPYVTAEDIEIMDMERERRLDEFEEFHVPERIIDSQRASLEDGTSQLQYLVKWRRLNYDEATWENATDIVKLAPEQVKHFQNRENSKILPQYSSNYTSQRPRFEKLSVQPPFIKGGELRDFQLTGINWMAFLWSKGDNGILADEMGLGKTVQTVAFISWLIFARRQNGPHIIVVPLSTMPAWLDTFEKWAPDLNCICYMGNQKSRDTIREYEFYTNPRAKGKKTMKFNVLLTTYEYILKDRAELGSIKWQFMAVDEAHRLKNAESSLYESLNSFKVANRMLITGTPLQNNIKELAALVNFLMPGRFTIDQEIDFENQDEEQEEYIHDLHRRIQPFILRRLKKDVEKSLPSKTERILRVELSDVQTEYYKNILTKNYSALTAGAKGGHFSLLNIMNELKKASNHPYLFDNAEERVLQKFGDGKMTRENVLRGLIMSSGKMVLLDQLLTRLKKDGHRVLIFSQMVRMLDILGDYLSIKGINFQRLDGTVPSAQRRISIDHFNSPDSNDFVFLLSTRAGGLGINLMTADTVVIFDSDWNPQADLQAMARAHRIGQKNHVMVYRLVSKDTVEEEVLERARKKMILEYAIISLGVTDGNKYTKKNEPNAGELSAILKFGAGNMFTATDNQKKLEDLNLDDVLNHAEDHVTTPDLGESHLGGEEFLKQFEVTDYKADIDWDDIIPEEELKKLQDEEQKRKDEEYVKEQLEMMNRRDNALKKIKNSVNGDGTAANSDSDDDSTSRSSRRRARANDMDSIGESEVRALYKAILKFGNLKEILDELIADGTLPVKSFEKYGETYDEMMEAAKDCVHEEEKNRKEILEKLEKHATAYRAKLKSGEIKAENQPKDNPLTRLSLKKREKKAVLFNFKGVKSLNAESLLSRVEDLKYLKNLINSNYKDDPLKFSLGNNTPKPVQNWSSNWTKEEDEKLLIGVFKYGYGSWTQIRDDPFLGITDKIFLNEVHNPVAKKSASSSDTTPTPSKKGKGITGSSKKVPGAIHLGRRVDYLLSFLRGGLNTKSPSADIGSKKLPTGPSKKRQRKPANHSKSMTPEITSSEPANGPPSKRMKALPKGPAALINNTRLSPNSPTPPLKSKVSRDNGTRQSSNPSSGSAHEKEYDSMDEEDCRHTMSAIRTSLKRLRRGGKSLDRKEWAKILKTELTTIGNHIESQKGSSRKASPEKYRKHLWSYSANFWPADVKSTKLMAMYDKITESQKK

For some of these results: Potency and affinity values are given separately.

Chain of Protein translocase subunit SecA (Escherichia coli (strain K12)) (P10408 whole entry): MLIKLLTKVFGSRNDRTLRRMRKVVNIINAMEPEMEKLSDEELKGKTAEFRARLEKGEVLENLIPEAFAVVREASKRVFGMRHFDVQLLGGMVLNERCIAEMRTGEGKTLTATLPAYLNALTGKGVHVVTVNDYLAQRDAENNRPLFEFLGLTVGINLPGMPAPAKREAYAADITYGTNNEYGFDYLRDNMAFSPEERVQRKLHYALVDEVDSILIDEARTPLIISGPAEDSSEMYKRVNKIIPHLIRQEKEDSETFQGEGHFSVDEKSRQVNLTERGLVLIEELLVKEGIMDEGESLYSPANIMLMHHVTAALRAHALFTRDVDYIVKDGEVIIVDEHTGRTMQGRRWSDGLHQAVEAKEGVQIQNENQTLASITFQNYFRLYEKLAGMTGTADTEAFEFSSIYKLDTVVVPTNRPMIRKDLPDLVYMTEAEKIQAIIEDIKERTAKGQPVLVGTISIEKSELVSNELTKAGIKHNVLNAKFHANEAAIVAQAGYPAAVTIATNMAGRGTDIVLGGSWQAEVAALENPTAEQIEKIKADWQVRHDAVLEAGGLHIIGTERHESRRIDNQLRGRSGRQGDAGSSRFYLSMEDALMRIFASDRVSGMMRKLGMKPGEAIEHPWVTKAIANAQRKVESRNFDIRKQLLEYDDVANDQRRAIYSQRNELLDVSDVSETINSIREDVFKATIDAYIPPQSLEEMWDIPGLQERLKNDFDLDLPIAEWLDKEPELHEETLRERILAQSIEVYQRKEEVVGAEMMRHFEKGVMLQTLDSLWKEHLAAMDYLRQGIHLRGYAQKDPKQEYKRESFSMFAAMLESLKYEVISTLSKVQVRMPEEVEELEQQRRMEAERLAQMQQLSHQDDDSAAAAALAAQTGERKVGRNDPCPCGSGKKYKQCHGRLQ

Regarding `Cc1nnc2n1CCN(CCC(=O)Nc1sccc1C#N)C2`, the Percent Effect is -2.38% in experiment [1]; 13.2% in experiment [2]; -4.92% in experiment [3]; 7.34% in experiment [4]; 0.84% in experiment [5]; -0.719% in [6]. Moreover, the Percent Effect in [7] is 10.4%; in experiment [8] it was 9.54%; in [9] it was 6.4%; in [10], 18.5%; in experiment [11], -2.88%.
In the case of `O=C(NCCCN1CCCC1=O)Nc1ccc(Br)cc1Cl`, the Percent Effect in experiment [1] was -4.26%; in experiment [2] it was -4%; in experiment [3], 3.31%; in experiment [4] it was 6.15%; in experiment [5], 3.14%; in experiment [6] it was -3.7%. The Percent Effect in experiment [7] is 7.02%; in experiment [8], 8.83%; in experiment [9], 0%; in experiment [10] it was 2.56%; in [11], -2.19%.
For the molecule `Cc1cc(F)ccc1CN1CCCC2(C1)OCCO2`, the Percent Effect in [1] is -1.89%; in experiment [2] it was 2.7%; in experiment [3], -1.85%; in experiment [4] it was -3.22%; in [5] it was 0.391%; in [6], 1.67%. Besides, the Percent Effect in experiment [7] is 6.34%; in experiment [8] it was 1.71%; in experiment [9], 2.97%; in experiment [10], -3.66%; in experiment [11], -3.73%.
On to `COC(=O)C(NC(=O)c1ccco1)c1cc(F)ccc1F` (stereo not drawn), for which the Percent Effect in experiment [1] is -3.29%; in experiment [2], 5.2%; in experiment [3] it was 19.7%; in [4], 11.4%; in [5], 6.93%; in experiment [6] it was -0.712%. Also, the Percent Effect in experiment [7] is 9.46%; in experiment [8], -16.9%; in experiment [9], 1.94%; in experiment [10], 14.6%; in experiment [11], -8.66%.
On to `Cc1ccc(CN2CCc3ncnc(-c4cccnc4)c3CC2)o1`, for which the Percent Effect in experiment [1] is -3.48%; in experiment [2] it was -2.67%; in experiment [3] it was 0.55%; in [4], 8.87%; in [5], -0.772%; in experiment [6] it was -5.91%. Also, the Percent Effect in experiment [7] is 8.72%; in experiment [8], -10.7%; in [9], 2.08%; in experiment [10], 0%; in [11], -3.74%.
Turning to `CC(C)CNC(=O)[C@H]1CCS(=O)(=O)[C@@H]2CN(Cc3cccc(Cl)c3)C[C@H]12`, the Percent Effect in [1] is -8.49%; in experiment [2] it was 0%; in [3], 6.38%; in experiment [4] it was 3.48%; in [5] it was -2.15%; in experiment [6], 0%. Moreover, the Percent Effect is 12.3% in [7]; 12.5% in experiment [8]; 3.96% in experiment [9]; 1.22% in experiment [10]; 3.36% in experiment [11].
`O=C(c1ccc(Br)s1)N1CCN(Cc2ccc(OC(F)(F)F)cc2)CC1`: the Percent Effect is -0.131% in experiment [1]; -13.7% in [2]; 41.1% in [3]; 2.45% in [4]; -3.72% in [5]; -1.82% in experiment [6]. Further, the Percent Effect is 19% in experiment [7]; 8.24% in [8]; 1.07% in experiment [9]; -2.5% in experiment [10]; -11.7% in experiment [11].
Turning to `CN(CC1(O)CCCCC1)C1CCCN(Cc2noc(C3CC3)n2)C1` (stereo not drawn), the Percent Effect in experiment [1] is -0.786%; in experiment [2], 26.3%; in experiment [3], -8.18%; in [4], -11.1%; in [5], -3.46%; in [6], -1.08%. Besides, the Percent Effect in experiment [7] was 10.9%; in experiment [8], 10.4%; in experiment [9], 4.43%; in experiment [10] it was 13.6%; in experiment [11], -3.04%.
